Results: PubChem BioAssay (Tox21)
Where “and” joins values, the source holds several entries; their conditions need not be identical. Identical values can stand only once. Inconclusive results are not listed. Where a call stands in place of a potency, no number is given. The source holds several records for some structures; these can differ, active in one and inactive in another. Calls of active or inactive are those of the source. Unless noted, calls come from the whole dose curve; as a rule, active = well fitted curve in the direction sought with a large enough effect in the repeat runs; inconclusive = weak or mixed curves; inactive = no such curve, though single readings can be large; an effect the other way counts as inactive or inconclusive.

Tests used:
[1] = qHTS assay to identify small molecule HDAC inhibitors (AID 1259364); note: potency is the fitted concentration of half-maximal effect;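 note: wild-type HCT-116 cells with endogenous class I/II HDAC activity; nearly all actives have a fitted effect of over 45% in size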
Procedure, shortened: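 Relative class I and II HDAC activity is taken from the luminogenic signal in HCT-116 cells, with compound exposure 2 hr and reagent development 30 min at room temperature.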

[2] = qHTS assay to identify small molecule HDAC inhibitors - cell viability counter screen (AID 1259365); note: series mostly up to about 92 µM; nearly all actives have a fitted effect of over 50% in size
Procedure, shortened: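 To flag cytotoxic hits, 1,500 wild-type HCT-116 cells per well, plated the day before, receive test compounds for 2hr at 37 C before CellTiter-Glo reagent and a luminescence read.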

[3] = qHTS assay to identify small molecule agonists of the sonic hedgehog signaling (Shh) pathway - cell viability counter screen (AID 1259366); note: nearly all actives have a fitted effect of over 50% in size; note: potency is the fitted concentration of half-maximal effect
Procedure, shortened: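 Fluorescence from CellTiter-Fluor reports live cells in this counter screen. NIH/3T3-derived Gli1-Luc reporter cells receive test compounds for 24hr at 37C; reagent goes in at 23hr.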

[4] = qHTS assay to identify small molecule antagonists of the sonic hedgehog signaling (Shh) pathway - cell viability counter screen (AID 1259367); note: nearly all actives have a fitted effect of over 55% in size; note: potency is the fitted concentration of half-maximal effect
Procedure, shortened: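 Using CellTiter-Fluor, viability of Gli1-Luc reporter 3T3 cells is read by fluorescence in the wells used for the Shh luciferase assay. Treatment lasts 23 hr with conditioned medium, then reagent 1 hr at 37C.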

[5] = qHTS assay to identify small molecule agonists of the sonic hedgehog signaling (Shh) pathway (AID 1259368; calls by dose curve;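 note: NIH/3T3-derived 3T3Gli1-Luc cells carrying a stable Gli1-driven firefly luciferase reporter; series mostly up to about 92 µM; nearly all actives have a fitted effect of over 15% in size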)
Procedure, shortened: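 Mouse fibroblast (NIH/3T3) reporter cells with stably integrated Gli1-Luc were treated 24 hr with compound; firefly luciferase luminescence served as the read-out.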

[6] = qHTS assay to identify small molecule antagonists of the sonic hedgehog signaling (Shh) pathway (AID 1259369; calls by dose curve; note: nearly all actives have a fitted effect of over 45% in size; note: potency is the fitted concentration of half-maximal effect)
Procedure, shortened: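 Conditioned medium drives Shh signalling in 3T3Gli1-Luc cells; compounds in DMSO co-applied, 24hr at 37 C, then luciferase luminescence.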

[7] = qHTS assay to identify small molecule agonists of the androgen receptor (AR) signaling pathway in the presence of an antagonist - cell viability counter screen (AID 1259379); note: nearly all actives have a fitted effect of over 25% in size; note: potency is the fitted concentration of half-maximal effect
Procedure, shortened: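 A CellTiter-Fluor read-out measured viability of MDA-kb2 reporter cells (MMTV promoter with AR and GR response elements). Treatment: nilutamide 3.0uM final with compounds at 15 concentrations, 16 hr, 37C, 0% CO2.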

[8] = qHTS assay to identify small molecule agonists of the estrogen receptor beta (ER-beta) signaling pathway - cell viability counter screen (AID 1259380); note: nearly all actives have a fitted effect of over 30% in size; note: potency is the fitted concentration of half-maximal effect
Procedure, shortened: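 Cells used were ER-beta-UAS-bla HEK293T in medium with 2% charcoal-stripped FBS. They were treated for 16 hr at 37C. Viability came from CellTiter-Glo luminescence.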

[9] = qHTS assay to identify small molecule antagonists of the estrogen receptor beta (ER-beta) signaling pathway - cell viability counter screen (AID 1259382); note: nearly all actives have a fitted effect of over 55% in size; note: potency is the fitted concentration of half-maximal effect
Procedure, shortened: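 Agonist-stimulated (1nM E2) ER-beta-UAS-bla HEK293T cells are incubated with library compounds for 16 hr at 37C. Cell viability is then assessed in the reporter-assay wells by adding CellTiter-Glo and reading luminescence after 30 min.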

[10] = qHTS assay to identify small molecule agonists of the estrogen receptor alpha (ER-alpha) signaling pathway in the presence of an antagonist - cell viability counter screen (AID 1259386);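 note: series mostly up to about 92 µM; cells exposed to compounds for 22 h at 37 °C before the viability read; nearly all actives have a fitted effect of over 30% in size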
Procedure, shortened: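 ICI-182,780 at 10.0nM final accompanies the compound titration (15 concentrations, 22hr, 37C) on VM7Luc4E2 cells. The CellTiter-Fluor fluorescence readout runs in the same wells as the luciferase assay.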

[11] = biological target: Progesterone receptor (Homo sapiens) (UniProt P06401); experiment: qHTS assay to identify small molecule agonists of the progesterone receptor (PR) signaling pathway (AID 1346784; calls by dose curve; note: nearly all actives have a fitted effect of over 30% in size; note: potency is the fitted concentration of half-maximal effect)
Chain of Progesterone receptor (Homo sapiens) (P06401 whole entry, looked up): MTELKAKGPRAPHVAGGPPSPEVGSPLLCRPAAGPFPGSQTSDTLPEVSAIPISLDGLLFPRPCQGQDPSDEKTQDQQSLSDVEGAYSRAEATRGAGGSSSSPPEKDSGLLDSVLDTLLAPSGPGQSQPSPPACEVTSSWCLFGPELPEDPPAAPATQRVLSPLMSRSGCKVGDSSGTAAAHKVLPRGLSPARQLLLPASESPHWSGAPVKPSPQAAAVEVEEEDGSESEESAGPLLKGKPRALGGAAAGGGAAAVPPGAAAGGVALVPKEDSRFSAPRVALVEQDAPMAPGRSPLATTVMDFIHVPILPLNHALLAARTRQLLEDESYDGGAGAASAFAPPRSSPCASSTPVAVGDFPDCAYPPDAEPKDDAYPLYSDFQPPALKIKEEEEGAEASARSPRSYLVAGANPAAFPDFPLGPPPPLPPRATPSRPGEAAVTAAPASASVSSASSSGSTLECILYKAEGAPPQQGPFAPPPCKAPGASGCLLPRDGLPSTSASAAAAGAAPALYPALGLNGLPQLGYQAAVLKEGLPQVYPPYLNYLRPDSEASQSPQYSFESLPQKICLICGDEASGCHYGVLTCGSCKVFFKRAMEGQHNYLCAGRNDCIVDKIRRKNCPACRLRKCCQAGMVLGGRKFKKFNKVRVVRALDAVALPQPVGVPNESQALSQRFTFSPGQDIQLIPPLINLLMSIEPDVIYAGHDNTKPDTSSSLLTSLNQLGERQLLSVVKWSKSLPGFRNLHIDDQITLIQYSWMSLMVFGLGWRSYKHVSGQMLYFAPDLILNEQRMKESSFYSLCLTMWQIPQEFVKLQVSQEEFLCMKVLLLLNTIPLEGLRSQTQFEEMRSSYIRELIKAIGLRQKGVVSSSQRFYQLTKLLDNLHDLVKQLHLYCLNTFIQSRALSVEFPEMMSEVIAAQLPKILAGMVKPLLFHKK
Procedure, shortened: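 Seed PR-UAS-bla HEK 293T cells (2% charcoal-stripped FBS), incubate 6 hr at 37C; add compounds in DMSO, 16 hr at 37C; add LiveBLAzer B/G substrate, 2 hr RT; read fluorescence intensity.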

[12] = biological target: Progesterone receptor (Homo sapiens) (UniProt P06401); experiment: qHTS assay to identify small molecule antagonists of the progesterone receptor (PR) signaling pathway (AID 1346795; active = well fitted inhibition curve with a large enough effect in the signal ratio in the repeat runs, not every such curve was filed as active; the % refers to the signal ratio; note: potency is the fitted concentration of half-maximal effect)
Procedure, shortened: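 Screening used a GripTite HEK293T line with PR-responsive UAS-beta-lactamase. Cells were challenged with compound in the presence of 1 nM R5020 final for 16 hr at 37C; B/G FRET substrate, 2 hr room temperature, fluorescence.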

[13] = qHTS assay to identify small molecule antagonists of the progesterone receptor (PR) signaling pathway - cell viability counter screen (AID 1346798); note: series mostly up to about 92 µM; nearly all actives have a fitted effect of over 50% in size
Procedure, shortened: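 Measures cytotoxicity in parallel with the PR antagonist reporter read: HEK293T PR-UAS-bla cells get compound and R5020 for 16 hr, and remaining viable cells are quantified by CellTiter-Glo luminescence.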

[14] = qHTS assay to identify small molecule agonists or antagonists of the thyroid stimulating hormone receptor (TSHR) signaling pathway - wild type cell line counter screen (AID 1259384; calls by dose curve)
Procedure, shortened: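 Counter screen in untransfected Hek293: compounds (15-point titration, triplicate) plus phosphodiesterase inhibitor Ro20-1724 added after 18 h plating; 30 min RT. Intracellular cAMP via competitive d2/cryptate immunoassay, 1 h incubation.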

[15] = biological target: Thyrotropin receptor (Homo sapiens) (UniProt P16473); experiment: qHTS assay to identify small molecule antagonists of the thyroid stimulating hormone receptor (TSHR) signaling pathway (AID 1259385; calls by dose curve; note: nearly all actives have a fitted effect of over 20% in size)
Chain of Thyrotropin receptor (Homo sapiens) (P16473 whole entry, looked up): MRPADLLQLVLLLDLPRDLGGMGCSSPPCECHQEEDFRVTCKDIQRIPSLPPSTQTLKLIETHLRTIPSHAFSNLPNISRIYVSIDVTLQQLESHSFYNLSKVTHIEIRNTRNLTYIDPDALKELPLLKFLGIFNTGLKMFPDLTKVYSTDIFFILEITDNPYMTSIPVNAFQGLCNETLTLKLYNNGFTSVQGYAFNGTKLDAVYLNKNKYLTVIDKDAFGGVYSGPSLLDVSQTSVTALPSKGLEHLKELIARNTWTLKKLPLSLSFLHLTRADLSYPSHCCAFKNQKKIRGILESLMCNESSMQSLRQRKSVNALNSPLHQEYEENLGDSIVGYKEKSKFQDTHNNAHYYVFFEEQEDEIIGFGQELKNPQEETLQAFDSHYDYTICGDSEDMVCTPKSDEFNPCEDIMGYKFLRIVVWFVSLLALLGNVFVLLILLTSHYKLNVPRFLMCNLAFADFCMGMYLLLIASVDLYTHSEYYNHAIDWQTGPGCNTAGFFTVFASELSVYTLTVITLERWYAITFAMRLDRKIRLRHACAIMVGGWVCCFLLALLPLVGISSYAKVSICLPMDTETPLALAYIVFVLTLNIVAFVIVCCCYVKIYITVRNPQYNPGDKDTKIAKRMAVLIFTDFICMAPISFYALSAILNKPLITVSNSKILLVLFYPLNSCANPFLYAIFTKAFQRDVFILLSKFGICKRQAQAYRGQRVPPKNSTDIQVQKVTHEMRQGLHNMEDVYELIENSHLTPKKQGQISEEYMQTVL
Procedure, shortened: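 Antagonist mode: compound-treated TSHR-expressing HEK293 cells were stimulated with 1.5 ng/mL TSH (final) in presence of Ro20-1724 for 30 min at RT. HTRF cAMP detection after 1 h; each compound tested at 15 concentrations, triplicate.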

[16] = biological target: Estrogen receptor (Homo sapiens) (UniProt P03372); experiment: qHTS assay to identify small molecule agonists of the estrogen receptor alpha (ER-alpha) signaling pathway in the presence of an antagonist (AID 1259383; calls by dose curve; note: nearly all actives have a fitted effect of over 15% in size; note: potency is the fitted concentration of half-maximal effect)
Chain of Estrogen receptor (Homo sapiens) (P03372 whole entry, looked up): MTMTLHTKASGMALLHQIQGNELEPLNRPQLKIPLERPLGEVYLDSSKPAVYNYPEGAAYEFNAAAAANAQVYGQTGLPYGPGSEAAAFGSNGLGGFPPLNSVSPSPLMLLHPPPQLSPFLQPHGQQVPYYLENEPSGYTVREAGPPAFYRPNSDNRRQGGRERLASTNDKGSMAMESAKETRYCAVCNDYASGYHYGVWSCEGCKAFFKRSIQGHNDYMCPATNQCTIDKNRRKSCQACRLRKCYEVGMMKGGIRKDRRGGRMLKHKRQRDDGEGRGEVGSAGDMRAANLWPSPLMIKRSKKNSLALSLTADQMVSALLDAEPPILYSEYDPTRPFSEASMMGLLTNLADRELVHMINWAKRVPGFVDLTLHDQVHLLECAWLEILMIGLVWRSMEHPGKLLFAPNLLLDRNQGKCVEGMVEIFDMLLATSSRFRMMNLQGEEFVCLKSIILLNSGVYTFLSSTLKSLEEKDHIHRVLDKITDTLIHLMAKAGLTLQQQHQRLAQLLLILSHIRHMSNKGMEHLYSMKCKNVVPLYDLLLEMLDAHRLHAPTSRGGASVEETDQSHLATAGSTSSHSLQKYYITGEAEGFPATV
Procedure, shortened: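 Using VM7Luc4E2 cells seeded 24hr before treatment, antagonist ICI-182,780 (10.0nM final) was added, followed by compounds at 15 concentrations. Plates incubated 22hr; ONE-Glo luminescence quantified reporter activity.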

Structure (SMILES): COc1ccccc1N
- Potency [1]: inactive
- Potency [2]: inactive
- Potency [3]: inactive
- Potency [4]: inactive
- outcome [5]: inactive
- Potency [6]: inactive
- Potency [7]: inactive
- Potency [8]: inactive
- Potency [9]: inactive
- Potency [10]: inactive
- Potency [11]: inactive
- Potency [12]: inactive
- Potency [13]: inactive

Structure (SMILES): CCCCCCCCCCCCn1cc[n+](C)c1
- Potency [1]: inactive
- Potency [2]: inactive
- Potency [3]: 27.3 µM (active) [middle of 6 runs]
- Potency [4]: 31.2 µM (active) [middle of 5 runs]
- outcome [5]: inactive
- Potency [11]: inactive
- Potency [12]: 27.5 µM (active) [middle of 4 runs]

Structure (SMILES): N#CS
- Potency [1]: inactive
- Potency [2]: inactive
- Potency [3]: inactive
- Potency [4]: inactive
- outcome [5]: inactive
- Potency [6]: inactive
- Potency [7]: inactive
- Potency [8]: inactive
- Potency [9]: inactive
- Potency [10]: inactive
- Potency [11]: inactive
- Potency [12]: inactive
- Potency [13]: inactive

Structure (SMILES): CCCCn1cc[n+](C)c1
- Potency [1]: inactive
- Potency [2]: inactive
- Potency [3]: inactive
- Potency [4]: inactive
- outcome [5]: inactive
- Potency [6]: inactive
- Potency [7]: inactive
- Potency [8]: inactive
- Potency [9]: inactive
- Potency [10]: inactive
- Potency [13]: inactive

Structure (SMILES): CCCC[n+]1ccccc1
- Potency [1]: inactive
- Potency [2]: inactive
- Potency [3]: inactive
- Potency [4]: inactive
- outcome [5]: inactive
- Potency [6]: inactive
- Potency [7]: inactive
- Potency [8]: inactive
- Potency [9]: inactive
- Potency [14]: inactive
- Potency [15]: inactive
- Potency [10]: inactive
- Potency [11]: inactive
- Potency [12]: inactive
- Potency [13]: inactive

Structure (SMILES): CCCCCCCCCCCCOS(=O)(=O)O
- Potency [1]: inactive
- Potency [2]: inactive
- Potency [3]: inactive
- Potency [4]: inactive
- outcome [5]: inactive
- Potency [6]: inactive
- Potency [7]: inactive
- Potency [9]: 54.5 µM (active) and inactive
- Potency [10]: inactive
- Potency [11]: inactive
- Potency [12]: inactive
- Potency [13]: inactive

Structure (SMILES): CCCCCCCCCCCC(=O)O
- Potency [1]: inactive
- Potency [2]: inactive
- Potency [3]: inactive
- Potency [4]: inactive
- outcome [5]: inactive
- Potency [6]: inactive
- Potency [7]: inactive
- Potency [8]: 43.3 µM (active)
- Potency [9]: inactive
- Potency [14]: inactive
- Potency [15]: inactive
- Potency [10]: inactive
- Potency [11]: inactive
- Potency [12]: inactive
- Potency [13]: inactive

Structure (SMILES): CCCCCCCCCCn1cc[n+](C)c1
- Potency [1]: inactive
- Potency [2]: inactive
- Potency [3]: inactive
- Potency [4]: inactive
- outcome [5]: inactive
- Potency [8]: inactive and 2.73 µM (active)
- Potency [9]: inactive
- Potency [11]: inactive
- Potency [12]: 31.4 µM (active) and 48.5 µM (active) and 27.3 µM (active)
- Potency [13]: inactive

Structure (SMILES): O=C(O)c1ccccc1O
- Potency [1]: inactive
- Potency [2]: inactive
- Potency [3]: inactive
- Potency [4]: inactive
- outcome [5]: inactive
- Potency [6]: inactive
- Potency [7]: inactive
- Potency [8]: inactive
- Potency [9]: inactive
- Potency [10]: inactive
- Potency [11]: inactive
- Potency [12]: inactive
- Potency [13]: inactive

Structure (SMILES): CC(=O)O
- Potency [1]: inactive
- Potency [2]: inactive
- Potency [3]: inactive
- Potency [4]: inactive
- outcome [5]: inactive
- Potency [6]: inactive
- Potency [7]: inactive
- Potency [8]: inactive
- Potency [9]: inactive
- Potency [10]: inactive
- Potency [11]: inactive and 392 nM (active)
- Potency [12]: inactive
- Potency [13]: inactive

Structure (SMILES): O=c1nc(O)n(Cl)c(=O)n1Cl
- Potency [1]: inactive
- Potency [2]: inactive
- Potency [3]: inactive
- Potency [4]: inactive
- outcome [5]: inactive
- Potency [6]: inactive
- Potency [7]: inactive
- Potency [8]: inactive
- Potency [9]: inactive
- Potency [10]: inactive
- Potency [11]: inactive
- Potency [12]: inactive
- Potency [13]: inactive

Structure (SMILES): Cc1cc(-c2ccc(N)c(C)c2)ccc1N
- Potency [1]: 48.4 µM (active)
- Potency [2]: inactive
- Potency [3]: inactive
- Potency [4]: inactive
- outcome [5]: inactive
- Potency [6]: 8.73 µM (active)
- Potency [7]: inactive
- Potency [9]: inactive
- Potency [16]: 2.14 µM (active) and inactive
- Potency [10]: inactive
- Potency [11]: inactive
- Potency [12]: 61.8 µM (active) and 48.4 µM (active) and 17.2 µM (active)
- Potency [13]: inactive

Structure (SMILES): O=C(O)CC(O)(CC(=O)O)C(=O)O
- Potency [1]: inactive
- Potency [2]: inactive
- Potency [3]: inactive
- Potency [4]: inactive
- outcome [5]: inactive
- Potency [6]: inactive
- Potency [7]: inactive
- Potency [8]: inactive
- Potency [9]: inactive
- Potency [10]: inactive
- Potency [11]: inactive and 87.8 nM (active)
- Potency [12]: inactive
- Potency [13]: inactive

Structure (SMILES): CC[N+]1(C)CCCC1
- Potency [1]: inactive
- Potency [2]: inactive
- Potency [3]: inactive
- Potency [4]: inactive
- outcome [5]: inactive
- Potency [6]: 39.5 µM (active) and inactive
- Potency [7]: inactive and 61.3 µM (active)
- Potency [8]: inactive
- Potency [9]: inactive
- Potency [10]: inactive
- Potency [11]: 19.8 µM (active) and inactive
- Potency [12]: inactive
- Potency [13]: inactive

Structure (SMILES): CCCC[n+]1ccccc1C
- Potency [1]: inactive
- Potency [2]: inactive
- Potency [3]: inactive
- Potency [4]: inactive
- outcome [5]: inactive
- Potency [6]: inactive
- Potency [7]: inactive
- Potency [8]: inactive
- Potency [9]: inactive
- Potency [10]: inactive
- Potency [11]: inactive
- Potency [12]: inactive
- Potency [13]: inactive

Structure (SMILES): CCCCCC[n+]1ccccc1
- Potency [1]: inactive
- Potency [2]: inactive
- Potency [3]: inactive
- Potency [4]: inactive
- outcome [5]: inactive
- Potency [6]: 13.8 µM (active) and 17.3 µM (active) and inactive
- Potency [7]: inactive
- Potency [8]: inactive
- Potency [9]: inactive
- Potency [10]: inactive
- Potency [11]: inactive
- Potency [12]: inactive
- Potency [13]: inactive

Structure (SMILES): CCCCCCn1cc[n+](C)c1
- Potency [1]: inactive
- Potency [2]: inactive
- Potency [3]: inactive
- Potency [4]: inactive
- outcome [5]: inactive
- Potency [6]: 7.74 µM (active) and 89.9 nM (active)
- Potency [7]: 50.5 µM (active) [middle of 6 runs]
- Potency [8]: inactive
- Potency [9]: inactive
- Potency [10]: inactive
- Potency [11]: inactive
- Potency [12]: inactive
- Potency [13]: inactive
